# Hits are enriched below; roughly 7% of the tested compounds scored in any of these assays.
# ADAM17 inh: inhibits human ADAM17; P78536; recombinant ADAM17, EDANS/DABCYL FRET peptide cleavage; inhibition, % at 6.95 µM; 0.83% of 370,000 active; AID 720648;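 active = inhibition above the mean of compounds lying between control limits plus 3 SD, set per campaign, cut at about 8.5% in these data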;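 also: 0% = DMSO-only wells as the low control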
# ADAM10 inh: inhibitors of human ADAM10 | O14672 | recombinant ADAM10, EDANS/DABCYL FRET peptide cleavage, 3 h | inhibition, % at 7 µM | 0.62% of 370,000 active | AID 720582;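 active = inhibition above a per-campaign cutoff equal to the mean of compounds falling between control-based bounds plus 3 SD, cut at about 20% in these data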;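 also: 0% = DMSO wells while the 100% control is not disclosed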
# Target sequence (O14672 214-748 limits assumed): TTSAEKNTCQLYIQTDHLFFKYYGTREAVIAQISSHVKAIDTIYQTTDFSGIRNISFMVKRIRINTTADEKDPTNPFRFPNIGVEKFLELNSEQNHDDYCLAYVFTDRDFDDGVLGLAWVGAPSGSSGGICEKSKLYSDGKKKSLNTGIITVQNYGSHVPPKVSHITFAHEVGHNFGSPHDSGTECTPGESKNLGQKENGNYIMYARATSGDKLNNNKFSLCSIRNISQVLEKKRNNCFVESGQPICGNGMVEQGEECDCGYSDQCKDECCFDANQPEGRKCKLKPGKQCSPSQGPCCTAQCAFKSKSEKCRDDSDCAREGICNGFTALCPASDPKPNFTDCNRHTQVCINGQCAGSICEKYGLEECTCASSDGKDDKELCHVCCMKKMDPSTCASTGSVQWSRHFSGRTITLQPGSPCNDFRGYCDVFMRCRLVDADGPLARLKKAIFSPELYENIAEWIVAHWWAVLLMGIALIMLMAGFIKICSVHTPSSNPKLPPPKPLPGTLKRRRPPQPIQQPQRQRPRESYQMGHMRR
# AHR act: human AHR activation; AHR-responsive luciferase reporter cells, luminescence; activation, % at 5 µM; 2.5% of 320,000 active; AID 2796; in the data active = activation above about 47%;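 also: 0% = vehicle wells and 100% = reference agonist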
# proKLK7 act: proKLK7 (human) activation, primary screen. P49862. purified proKLK7, EDANS-DABCYL substrate fluorescence; 100% is mature enzyme control, 0% vehicle. activation, % at 7 µM. 0.9% of 370,000 active;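 active = activation above the mean of all tested compounds plus 3 SD, computed per campaign excluding outliers beyond control limits, cut at about 13% in these data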
# rCAG binder: r(CAG) repeat RNA binding; TO-PRO-1 dye displacement fluorescence; 1.3% of 370,000 active; AID 651821; inhibition, % at 3 µM;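 active = inhibition above the plate cutoff, the mean of all test compounds on that plate plus 3 SD, cut at about 35% in these data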;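 also: 0% = DMSO alone and 100% = 100 µM mitoxantrone as full dye displacement; higher means more dye released from RNA so lower well fluorescence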
# GRIN3A LBD mod: modulators (binders) of human NR3A ligand-binding domain; NR3A LBD differential scanning fluorimetry, Tm shift; 0% = protein alone, 100% = glycine-bound protein; Tm shift relative to glycine control, % at 25 µM; 2.5% of 340,000 active; AID 1259313;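 active = melting temperature shift of at least 10% of the positive control shift, at one fixed dose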
# Active calls of the source: *; nt = no result shown.
SMILES,ADAM17 inh,ADAM10 inh,AHR act,proKLK7 act,rCAG binder,GRIN3A LBD mod
O=C(CO)N/N=C/c1ccccc1F,-4.0,4.5,3.2,0.2,36.3*,0.8
O=C(c1cccc(F)c1F)N1CCCC(c2nc(-c3cccs3)no2)C1 (stereo not drawn),0.2,-1.6,nt,-0.5,-0.9,nt
O=C(c1ccc(F)cc1)c1cn[nH]c1-c1ccccc1O,-0.4,2.3,8.0,-0.1,-0.9,-0.8
CCN1C(=O)[C@@H]2[C@@H](c3ccc(-c4ccc(C(C)=O)cc4)cc3)N3CCC[C@@]3(C(=O)OC)[C@@H]2C1=O,-2.4,8.5,1.0,0.0,0.5,-1.6
CN1C(=O)C[C@@](C#N)(C(=O)NCCc2ccccc2)[C@H]1c1ccccc1,-2.4,2.3,nt,0.8,-0.6,nt
Cc1nc2ccc(NC(=O)c3ccc(S(=O)(=O)N(C)C)cc3)cc2s1,-0.5,-0.6,-0.4,-0.7,1.7,10.2*
Nc1nonc1-n1nnc(C(=O)N/N=C/c2ccc(O)cc2)c1COc1ccc(F)cc1,-5.0,-8.2,0.3,1.0,13.9,3.8
FC(F)C(F)(F)Oc1cccc(-c2n[nH]c(=S)n2Cc2ccccc2)c1,0.9,4.7,nt,0.4,11.5,20.8*
O=C(Nc1ccc(Cl)cc1)NN1CC(=O)N(c2cccc(C(F)(F)F)c2)CC1=O,-0.5,7.2,3.2,0.0,3.6,30.2*
CCOc1cccc(/C=C(/C#N)c2nc3ccccc3[nH]2)c1OCC(=O)O,-7.1,-10.0,13.9,-0.2,14.5,5.0
NC(=O)c1ccc(N=Nc2c(-c3ccccc3)[nH]n(-c3ccccc3)c2=O)cc1,-0.6,-6.1,12.2,0.5,6.0,nt
COc1ccccc1NC(=O)CCCn1c(=S)[nH]c2ccccc2c1=O,1.6,2.5,47.8*,0.7,-2.1,-1.4
O=c1oc2cc(O)ccc2s1,-5.5,-6.8,-0.1,0.2,0.3,1.8
CC(O)(c1cccc(F)c1)c1nc(-c2cccc(F)c2)cs1 (stereo not drawn),4.7,2.1,nt,-0.2,0.5,nt
CCCN(C(=O)COC(=O)CNC(=O)c1ccc2ccccc2c1)c1c(N)n(Cc2ccccc2)c(=O)[nH]c1=O,-2.3,-1.4,1.3,-0.3,7.0,20.8*
O=C(CN1CCCc2ccccc21)N/N=C/c1ccc(O)cc1O,-9.7,-43.3,53.5*,-5.3,11.9,6.7
Clc1ccccc1N1CCN(Cc2c[nH]c3ccccc23)CC1,0.2,3.4,8.8,-0.2,-4.4,1.1
O=C(CSC1=Nc2ccccc2C2CC=NN12)Nc1ccc(F)c(F)c1F (stereo not drawn),-2.6,-10.4,51.1*,-0.1,5.2,-1.0
O=C(CCCN1C(=O)/C(=C/c2cccs2)SC1=S)Nc1cccc(O)c1,4.6,15.3,0.6,0.1,15.6,13.6*
C/C(=N/NC(=O)c1sc(NS(=O)(=O)c2ccc(C)cc2)nc1C)c1sc(N)nc1C,-2.5,-2.4,0.2,0.3,47.8*,-0.8
COc1ccc(Nc2nccc(OC)c2C#N)cc1,-3.3,-1.6,8.9,-0.9,2.3,1.1
c1ccc(-c2ncc(CN3CCN(c4ccccn4)CC3)[nH]2)cc1,0.1,5.0,0.2,-0.8,0.8,0.2
CC(=O)N1CCN(c2ccc(N3CCN(Cc4ccccc4)[C@H](C)C3)c(C)c2)[C@H](C)C1,-4.0,-11.0,nt,1.0,0.4,nt
Cc1nc2ccc(NC(=O)c3ccc([N+](=O)[O-])cc3)cc2s1,-2.7,-1.4,-3.9,0.3,-1.3,-1.5
C=CCN(CC=C)CCOc1cccc2ccccc12,5.2,-0.8,0.1,1.1,-2.8,12.2*
SMILES,ADAM17 inh,ADAM10 inh,AHR act,proKLK7 act,rCAG binder,GRIN3A LBD mod
CCN(Cc1ccccc1)S(=O)(=O)c1ccc(S(=O)(=O)N(Cc2cccc(OC)c2)CC2CCCO2)cc1 (stereo not drawn),0.4,-1.9,-3.3,-0.2,4.5,1.9
Cc1onc(-c2ccccc2)c1C(=O)OCC(=O)Nc1ccc2c(c1)OCO2,3.6,8.3,9.5,0.2,-0.9,-2.2
COCCOc1ccc(C(F)(F)F)cc1NC(=O)c1ccccc1F,-4.3,-6.5,61.2*,-1.0,-2.7,-3.5
CCN(CC)C(=O)c1[nH]cnc1C(=O)Nc1cccc(C)c1,-2.4,-8.7,54.0*,0.7,6.6,-0.5
O=C(Nc1scc(-c2ccccc2)c1C(=O)O)c1ccccc1F,0.8,8.3,14.2,0.9,20.4,0.1
CCCOC(=O)c1ccc(Oc2cn[nH]c2-c2ccc(OCC(=O)NN)cc2O)cc1,4.3,9.2,7.6,0.4,13.9,-7.3
O=C(CC1C(=O)N(c2ccc(Cl)cc2)C(=S)N1CCc1ccncc1)Nc1ccc(F)cc1 (stereo not drawn),3.5,18.5,2.7,1.0,13.5,28.7*
S=C(Nc1ccc(I)cc1)OC1CCC12CCC(c1ccccc1)CC2 (stereo not drawn),2.0,1.9,nt,0.1,17.0,nt
CC(=O)Nc1ccc(NC(=O)C(C)OC(=O)c2ccc3ccccc3n2)cc1 (stereo not drawn),5.1,-0.1,15.4,-0.8,0.1,2.7
O=c1[nH]cnc2c1sc1nc(-c3ccccc3)c3c(c12)CCCC3,-1.7,3.1,4.6,-4.9,1.5,-33.1
N/C(=N\OC(=O)c1cccc(Br)c1)c1ccncc1,-1.8,-2.6,53.1*,0.1,0.5,-2.5
CC1=NN(C(N)=S)C(=O)C1N=Nc1cccc([N+](=O)[O-])c1 (stereo not drawn),-0.8,-1.5,63.0*,0.0,-1.4,-1.1
COc1ccc(NC(=O)CSc2c3c(nc4cc(Cl)ccc24)CCCC3)cc1OC,2.9,2.4,2.3,-0.5,0.7,14.0*
COC(=O)c1ccc(CNC(=O)Cn2nnnc2CN(C)C(C)C)cc1,-1.2,-3.4,56.1*,-0.7,-1.3,1.6
CCOC(=O)c1csc(NC(=O)C2CCCN(S(=O)(=O)c3cccs3)C2)n1 (stereo not drawn),-3.3,-3.6,nt,-0.2,2.1,nt
COc1ccccc1Nc1nc(-c2sc(NC(=O)c3cccc(Cl)c3)nc2C)cs1,nt,nt,32.4,nt,nt,nt
CCOC(=O)c1c(NC(=O)c2nn(CC)cc2Br)sc(C)c1C,-7.9,-28.3,15.0,-150.4,2.7,-7.2
Nc1nonc1-n1nnc(C(=O)N/N=C/c2ccc(OCc3ccccc3)cc2)c1CNc1ccccc1,-0.7,-5.6,0.9,1.0,6.5,31.2*
Cn1c(=O)c2[nH]c(SCCN3CCCCC3)nc2n(C)c1=S,-1.8,-5.6,nt,0.1,2.7,15.1*
O=C(N/N=C/c1ccc(O)cc1O)c1ccc(CN2C(=O)c3cccc4cccc2c34)cc1,-14.8,-40.0,3.7,-13.9,24.7,19.8*
CCOC(=O)[C@]12CCCC3=C1N(CCC3)C(=O)[C@@H](CC(=O)N1CCN(C(=O)C3CC3)CC1)C2,-3.4,-3.1,nt,0.1,-1.8,nt
CCCn1cnc2cc(NC(=O)c3ccco3)ccc21,-2.3,-5.5,60.4*,-0.6,-2.9,0.9

# Screens as filed in PubChem BioAssay.
